Consider 40 compounds from PubChem BioAssay (EPA / NIEHS).

As usually defined, the AC50 is the concentration giving half of the maximal activity seen.

Active and inactive are the calls of the source. The calls were made as follows: active = hit-call score of the fitted dose curve at least 0.9, where 1 is the maximum; inactive = score below 0.9.

A short description of the test: ATG_GATA_CIS: Attagene CIS-FACTORIAL HepG2 Assay for human GATA Binding Protein (AID 2282944). The note with it: HepG2 GATA cis-element reporter, Attagene multiplex mRNA; actives raise or lower the signal. As to the method: ATG_CIS is a cell-based, multiplexed-readout assay that uses HepG2, a human liver cell line, with measurements taken at 24 hours after chemical dosing in a 24-well plate.ATG_GATA_CIS is one of 52 assay component(s) measured or calculated from the ATG_CIS assay. It is designed to make measurements of mRNA induction, a form of inducible reporter, as detected with fluorescence intensity signals by Reverse transcription polymerase chain reaction (RT-PCR) and Capillary electrophoresis technology.Data from the assay component ATG_GATA_CIS was analyzed into 1 assay endpoint. This assay endpoint, ATG_GATA_CIS, was analyzed with bidirectional fitting relative to DMSO as the negative control and baseline of activity. Using a type of inducible reporter, measures of mRNA for gain or loss-of-signal activity can be used to understand the reporter gene at the transcription factor-level as they relate to the gene GATA1. Furthermore, this assay endpoint can be referred to as a primary readout, because this assay has produced multiple assay endpoints where this one serves a reporter gene function. To generalize the intended target to other relatable targets, this assay endpoint is annotated to the dna binding intended target family, where the subfamily is GATA proteins.
Human liver HepG2 cells are transiently transfected with multiple reporter transcription units (MRTUs) in 6-well plates using FuGene 6 reagent (Roche; 3 ml FuGene/1 mg DNA). The MRTU constructs are regulated by a cis-regulating element (promoter). […] A major difference between the CIS and TRANS system is that in CIS activities of endogenous TFs are measured, whereas the TRANS assay evaluates changes in activities of exogenous, chimeric NR-Gal4 proteins. […] At the end of 24 hour incubation, total RNA was isolated using TriZol reagent (Invitrogen). The isolated RNA is then reverse-transcribed using oligo(dT) primer and Mo-MLV reverse transcriptase (Invitrogen) with DNAse I (Ambion) treatment for 30 min. The one-tenth of the produced cDNA was amplified by PCR using Taq DNA polymerase (Invitrogen) and two reporter sequence-specific primers. The PCR products were fluorescently labeled by primer extension with 6-arboxyfluorescein (6-FAM) 5'-labeled reporter sequence-specific primer (2 min at 95 C, 20 s at 68 C and 10 min at 72 C) and these products were digested with 5U of HpaI (New England Biolabs) for 2h at 37 C. The fragments were purified using Qiaquick PCR columns (Qiagen), analyzed on an ABI 3130xL genetic analyzer (Applied Biosystems) with peak positions identified by using a set of X-rhodamine (ROX)-labeled MapMarker1000 molecular weight standards (BioVentures). The raw capillary electrophoresis data was processed using Attagraph software (Attagene).
For `OCCOCCOCCO`, the outcome was inactive.

For `OCc1ccccc1`, the compound was classed as inactive.

Regarding `C[C@]12C=CC(=O)C=C1CC[C@H]1[C@@H]3C[C@@H](O)[C@](O)(C(=O)CO)[C@@]3(C)C[C@H](O)[C@@]12F`, the call was inactive.

Take `C=CN1CCCC1=O`: the call was inactive.

Consider `Nc1ccn([C@@H]2O[C@H](CO)[C@@H](O)[C@@H]2O)c(=O)n1`, for which the result was inactive.

On to `FC(F)(F)COC(OCC(F)(F)F)OCC(F)(F)F`, for which the compound was classed as inactive.

Consider `O=S1(=O)CCCO1`, for which the result was inactive.

Turning to `O=C(O)CO`, the compound was called inactive.

On to `c1ccc(C(O[C@@H]2CCCN(CCc3ccc4c(c3)OCO4)C2)c2ccccc2)cc1`, for which the result was inactive.

On to `OCc1c[nH]c2ccccc12`, for which the compound was called inactive.

Consider `COCc1nnc(-c2ccc[n+]([O-])c2)n1-c1c(Cl)c(Cl)cc2[nH]c(=O)c(=O)[nH]c12`, for which the compound was classed as inactive.

As to `CCn1nc(C)c2c1C(=O)NCC(c1ccc(O)cc1)=N2`, the compound was called inactive.

On to `NC(=O)NN=Cc1ccc([N+](=O)[O-])o1`, for which the call was inactive.

Take `FC(F)(F)C(F)(F)C(F)(F)C(F)(F)C(F)(F)C(F)(F)I`: the compound was called inactive.

Turning to `Cc1ncc([C@@H](CCCCCCc2ccc3c(n2)NCCC3)CC(=O)O)cn1`, the call was inactive.

With `CCCCCCCCCC`, the AC50 is 33 nM (active).

In the case of `NCC(F)(F)C(F)(F)C(F)(F)C(F)(F)F`, the outcome was inactive.

Consider `CC(C)C(=O)Nc1ccc([N+](=O)[O-])c(C(F)(F)F)c1`, for which the result was inactive.

In the case of `CC(C)c1nnc2ccc(-c3ocnc3-c3cc(F)ccc3F)cn12`, the compound was classed as inactive.

With `C[Si](C)(C)C(F)(F)C(F)(F)C(F)(F)F`, the outcome was inactive.

With `CCCCC(CC)C(=O)OCCOCCOCCOC(=O)C(CC)CCCC` (stereo not given), the compound was called inactive.

In the case of `OCC(CO)(CO)CO`, the outcome was inactive.

For the compound `FC(F)C(F)(F)COCC1CO1` (stereo not given), the compound was called inactive.

With `FC(F)=C(F)C(F)(F)C(F)(F)C(F)(F)C(F)(F)C(F)(F)C(F)(F)F`, the call was inactive.

Take `c1ccc2cc3ccccc3cc2c1`: the call was inactive.

With `OC[C@H]1O[C@@](CO)(O[C@H]2O[C@H](CO)[C@@H](O)[C@H](O)[C@H]2O)[C@@H](O)[C@@H]1O`, the call was inactive.

On to `Cn1cc[nH]c1=S`, for which the compound was classed as inactive.

As to `Cc1nccn1-c1ccc(Sc2cccc(C3(C(N)=O)CCOCC3)c2)cc1`, the result was inactive.

On to `C[C@@H](Oc1ccc(CNC(=O)c2cccnc2Oc2ccc3c(c2)OCO3)c(F)c1)C(=O)O`, for which the result was inactive.

With `O=c1[nH]cnc2c1ncn2[C@H]1CC[C@@H](CO)O1`, the result was inactive.

With `NC(N)=O`, the call was inactive.

With `c1ccc2c(c1)-c1cccc3c1c-2cc1ccccc13`, the outcome was inactive.

Consider `C=CCc1cc(S(=O)(=O)c2ccc(O)c(CC=C)c2)ccc1O`, for which the result was inactive.

Regarding `O=C(NO)C1(NS(=O)(=O)c2ccc(Oc3ccc(F)cc3)cc2)CCOCC1`, the compound was classed as inactive.

As to `CCCCN1C(=O)[C@@H]([C@H](O)C2CCCCC2)NC(=O)C12CCN(Cc1ccc(Oc3ccc(C(=O)O)cc3)cc1)CC2`, the compound was called inactive.

As for `O=C(O)c1cccc(C[C@@H]2COc3ccc(OCc4nc5cc(F)ccc5s4)cc3[C@@H]2O)c1`, the compound was classed as inactive.

`S=P(N1CC1)(N1CC1)N1CC1`: the outcome was inactive.

As to `Cn1c(=O)c2[nH]cnc2n(C)c1=O`, the result was inactive.

With `CCCOc1ccc(S(=O)(=O)N2CCN(CC)CC2)cc1-c1nc2c(CC)n(Cc3ccccn3)nc2c(=O)[nH]1`, the outcome was inactive.

For the compound `OC(O)(C(F)C(O)(O)C(F)(F)F)C(F)(F)F`, the compound was called inactive.
